For 40 compounds, Inhibition results are on record in ChEMBL document CHEMBL1157539, “Thousands of chemical starting points for antimalarial lead identification” (Nature, 2010).

The subject of the first experiment is Plasmodium falciparum. The experiment is described as follows: GSK_TCMDC: Inhibition of Plasmodium falciparum 3D7 in whole red blood cells, using parasite LDH activity as an index of growth. Test compounds present at 2uM. The experiment is classed as functional.
As a reminder, the Inhibition is the drop in the measured response relative to a control, in per cent. High values mean strong suppression, low ones little suppression. Consider `Clc1ccc(CNc2nc(NCCc3c[nH]cn3)nc(Nc3ccc4c(c3)OCO4)n2)cc1`, for which the Inhibition was found to be 84%.

Consider `CC(C)(C)OC(=O)N(Cc1cc(-n2nnnc2C(F)(F)F)ccc1O)[C@H]1CCCN(C(=O)OC(C)(C)C)[C@H]1c1ccccc1`, for which the Inhibition is reported as 98%. Regarding `O=C(NC1CCCc2ccccc21)[C@@H]1CCCN1C(=O)c1ccc(O)c(-c2cccc([N+](=O)[O-])c2)c1` (stereo partly drawn), the Inhibition worked out at 99%.

A further experiment has as its system Plasmodium falciparum. The experiment is described as follows: GSK_TCMDC: Inhibition of Plasmodium falciparum Dd2 in whole red blood cells, using parasite LDH activity as an index of growth. Test compounds present at 2uM. The class given is functional.
`Br.CCCCCCCn1c2c(c(=N)c3c1CCC3)CCCC2` registered an Inhibition of 98%. As for `O=C(/C=C/c1ccc(Cl)cc1)NCCCCCN1CCCN(C(=O)Nc2ccc(F)c(Cl)c2)CC1`, the Inhibition is reported as 6%. On the same count and under the same terms, in the case of `Nc1ncc(-c2ccc(F)cc2)c2ccc(-c3cccc(F)c3)cc12` it was 89%. Same read-out and setting: the figure for `Cc1cc(C(=O)Nc2ccc3c(c2)CCN3C2CCN(Cc3cccc4cc[nH]c34)C2)no1` (stereo not drawn) is 96%; for `COc1cccc2cc(C(=O)N[C@@H](CC(C)C)C(=O)N[C@H](/C=N/NC(=O)N3CCN(C)CC3)CCc3ccccc3)oc12.Cl` it is 73%.

On to `COc1ccc2nccc([C@@H](O)CN3CCC(NCc4cnc5c(c4)NC(=O)CS5)C(F)C3)c2c1.Cl` (stereo partly drawn), for which the Inhibition is 90%. Still for that read-out and setting: in the case of `C=C(F)c1sc(CNCCCNc2nc3ccccc3[nH]2)c(C)c1Br` it was 23%; in that of `CN(CCO)Cc1cccc(-c2ccc(NC(=O)c3cccc(C#N)c3)cc2)c1.O=C(O)C(F)(F)F`, 57%; in that of `Cc1noc(C)c1-c1ccc2c(Nc3ccc([N+](=O)[O-])cc3)c(C(N)=O)cnc2c1.Cl`, 98%.

In the case of `CN1CCCN(Cc2cccc(-c3cccc(NC(=O)c4cccc(C#N)c4)c3)c2)CC1.O=C(O)C(F)(F)F`, the Inhibition was determined as 33%.

For `Cc1ccc2c(c1)nc(N)n2C[C@H](O)c1ccccc1`, the Inhibition was 74%. The same measure, in the same setting: in the case of `COc1ccc(-c2cccc(NC(=O)c3cccc(Cl)c3)c2)cc1CN1CCN(C)CC1.O=C(O)C(F)(F)F` it was 48%; in that of `CCc1ccc(-n2c(=O)c3cccnc3n2CC(=O)NC2CCCC2)cc1`, 27%; in that of `Cc1ccccc1C1CCN(C2CCC(NC(=O)c3ccc(-c4cccc(C(F)(F)F)c4)o3)CC2)CC1` (stereo not drawn), 100%. Still for that read-out and setting: in the case of `C[C@H](Cc1ccc(CCc2ccc(C[C@@H](C)NC[C@H](O)c3cccc(Cl)c3)cc2)cc1)NC[C@H](O)c1cccc(Cl)c1.Cl` it was 92%; in that of `Cl.c1ccc(CC2=NCCN2)cc1` [TOLAZOLINE HYDROCHLORIDE], 0%.

Take `N#Cc1ccc(-n2cc(C(=O)Nc3ccc4c(c3)CCN(C3CCC3)CC4)c(C(F)(F)F)n2)cc1.O=C(O)C(F)(F)F`: the Inhibition came to 99%. Same read-out and setting: in the case of `CNC(=O)c1ccccc1Nc1nc(Nc2ccc(CCN3CCN(C)CC3)cc2)ncc1Cl.Cl` it was 98%; in that of `CCN(CC)CCN(Cc1ccc(-c2ccc(C(F)(F)F)cc2)cc1)C(=O)Cn1c(CCc2c(F)cc(F)cc2F)nc(=O)c2ccccc21.O=C(O)C(O)C(O)C(=O)O`, 26%.

Turning to `O=C(Nc1cccc(CN2CCCN(Cc3ccsc3)CC2)c1)c1ccc(-c2ccccc2)cc1.O=C(O)C(F)(F)F`, the Inhibition is recorded as 11%.

Consider `COc1ccc(-c2cc3ncnc(N4CCN(CCN5CCCC5)CC4)c3s2)cc1`, for which the Inhibition is 90%. Still for that read-out and setting: the figure for `Cc1ccccc1C1CCN(C2CCC(NC(=O)c3cc(-c4ccc(Cl)cc4)cs3)CC2)CC1` (stereo not drawn) is 100%. Compound `CNC(=O)CC(=O)NCCc1ccc(Cl)cc1` registered an Inhibition of 1%. The compound `CCC(C)NCc1c(O)ccc2c(CNC(C)CC)c(O)ccc12.Cl` (stereo not drawn) yielded an Inhibition of 31%. In turn, `Cc1cc(N[C@@H](CC(C)C)C(=O)Nc2ccccc2)nc(NCC2CCCCC2)n1.O=C(O)C(F)(F)F` came in with an Inhibition of 95%. Same read-out and setting: in the case of `CCn1c(C=Cc2cc(Br)ccc2O)nc2ccccc2c1=O` it was 95%.

Take `O=C(Nc1ccc(Cl)cc1)Nc1cccc(-c2cccc(-c3nc4cc(C(F)(F)F)ccc4[nH]3)c2)c1`: the Inhibition worked out at 97%. In turn, `CCCc1ccccc1Nc1nc(C)cc(N(CC)CCCN2CCCCC2)n1.O=C(O)C(F)(F)F` came in with an Inhibition of 49%. Still for that read-out and setting: in the case of `COc1cc(NC(=O)Nc2ccnc3ccccc23)cc(OC)c1.Cl` it was 34%; in that of `Cc1cc(N2CCCC2)nc(Nc2ccc(NC(=O)C(C)Oc3ccccc3)cc2)n1` (stereo not drawn), 58%; in that of `COc1ccc(CCN(C)CCCN2CCC(NC(=O)c3cccc4c(=O)c5ccccc5[nH]c34)CC2)cc1OC.O=C(O)C(=O)O`, 72%. In turn, `CCOC(=O)C1=C(C)NC2=C(C(=O)CC(C)(C)C2)C1c1ccc(Cl)cc1` (stereo not drawn) returned an Inhibition of 84%. On the same count and under the same terms, the figure for `Cc1ccc(Nc2nc(C)cc(NC3CC3)n2)cc1` is 15%; for `O=C(Nc1ccc(-c2cccc(-c3nc4ccccc4[nH]3)c2)cc1)Nc1ccc2c(c1)OCO2` it is 65%. Still for that read-out and setting: in the case of `CC(=O)c1ccc(NC(=O)Nc2ccc3nccc(N4CCN(C)CC4)c3c2)cc1` it was 93%; in that of `CC(C)(C)c1ccc(CN2CCC(CNC(=O)c3cc(-c4ccccc4F)cs3)C2)cc1.O=C(O)C(F)(F)F` (stereo not drawn), 98%. Same read-out and setting: in the case of `COc1cccc(CN2CCN(C(c3ccccc3)c3ccccc3)CC2)c1O.O=C(O)C(=O)O` it was 98%; in that of `Clc1ccc(CNc2nc(NCCc3c[nH]cn3)nc(Nc3ccc4c(c3)OCO4)n2)cc1`, 6%; in that of `CC(C)(C)OC(=O)N(Cc1cc(-n2nnnc2C(F)(F)F)ccc1O)[C@H]1CCCN(C(=O)OC(C)(C)C)[C@H]1c1ccccc1`, 66%. `O=C(NC1CCCc2ccccc21)[C@@H]1CCCN1C(=O)c1ccc(O)c(-c2cccc([N+](=O)[O-])c2)c1` (stereo partly drawn) showed an Inhibition of 99%.
